The entries come from a sample that favours the strongest signals as a whole.
Legend:
Assay in all cases: glycan array binding signal (z-score within array); higher = stronger binding
Conditions in all cases: glycan notation: IUPAC condensed, linker removed
[1] = target: Fuc(a1-2)Gal(b1-3)GalNAc(b1-3)Gal
In short: (§1)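 Glycan array data were curated from 3228 arrays in the Consortium for Functional Glycomics database and kept only where the protein sequence was available. Glycan names were converted to IUPAC-condensed notation, and columns mapping to the same glycan were averaged. The binding signal is a within-array Z-score, averaged across arrays of the same protein sequence at different concentrations or buffers and across linkers. Negative Z-scores can be read as non-binding.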

[2] = target: Fuc(a1-2)Gal(b1-4)GlcNAc(b1-2)Man(a1-3)[Fuc(a1-2)Gal(b1-4)GlcNAc(b1-2)Man(a1-6)]Man(b1-4)GlcNAc(b1-4)GlcNAc
In short: as §1

[3] = target: Fuc(a1-2)Gal(b1-4)[Fuc(a1-3)]GlcNAc
In short: as §1

[4] = target: Fuc(a1-2)[Gal(a1-3)]Gal(b1-4)Glc
In short: as §1

[5] = target: Fuc(a1-2)[GalNAc(a1-3)]Gal(b1-4)GlcNAc(b1-3)Gal(b1-4)GlcNAc(b1-3)Gal(b1-4)GlcNAc
In short: as §1

Gal(a1-3)Gal = target: Gal(a1-3)Gal
In short: as §1

[6] = target: Gal(a1-3)Gal(b1-4)GlcNAc(b1-3)GalNAc
In short: as §1

[7] = target: Gal(a1-3)Gal(b1-4)[Fuc(a1-3)]GlcNAc(b1-2)Man(a1-3)[Gal(a1-3)Gal(b1-4)[Fuc(a1-3)]GlcNAc(b1-2)Man(a1-6)]Man(b1-4)GlcNAc(b1-4)GlcNAc
In short: as §1

Gal(a1-3)GalNAc = target: Gal(a1-3)GalNAc
In short: as §1

Gal(b1-3)Gal(b1-4)GlcNAc = target: Gal(b1-3)Gal(b1-4)GlcNAc
In short: as §1

[8] = target: Gal(b1-3)GlcNAc(b1-2)Man(a1-3)[Gal(b1-3)GlcNAc(b1-2)Man(a1-6)]Man(b1-4)GlcNAc(b1-4)[Fuc(a1-6)]GlcNAc
In short: as §1

[9] = target: Gal(b1-4)GlcNAc(b1-2)Man(a1-3)[Gal(b1-4)GlcNAc(b1-2)Man(a1-6)]Man(b1-4)GlcNAc(b1-4)GlcNAc
In short: as §1

[10] = target: Gal(b1-4)GlcNAc(b1-2)Man(a1-3)[Gal(b1-4)GlcNAc(b1-2)Man(a1-6)]Man(b1-4)GlcNAc(b1-4)[Fuc(a1-6)]GlcNAc
In short: as §1

[11] = target: Gal(b1-4)GlcNAc(b1-3)Gal(b1-4)GlcNAc(b1-3)Gal(b1-4)GlcNAc
In short: as §1

[12] = target: Gal(b1-4)GlcNAc(b1-3)Gal(b1-4)[Fuc(a1-3)]GlcNAc(b1-3)Gal(b1-4)[Fuc(a1-3)]GlcNAc
In short: as §1

[13] = target: Gal(b1-4)GlcNAc(b1-3)[GlcNAc(b1-6)]Gal(b1-4)GlcNAc
In short: as §1

Gal6S(b1-4)Glc6S = target: Gal6S(b1-4)Glc6S
In short: as §1

GalNAc(a1-3)Gal = target: GalNAc(a1-3)Gal
In short: as §1

[14] = target: GlcNAc(a1-4)Gal(b1-4)GalNAc
In short: as §1

[15] = target: GlcNAc(a1-4)Gal(b1-4)GlcNAc(b1-3)Gal(b1-4)[Fuc(a1-3)]GlcNAc(b1-3)Gal(b1-4)[Fuc(a1-3)]GlcNAc
In short: as §1

[16] = target: GlcNAc(b1-2)Man(a1-3)[GlcNAc(b1-2)Man(a1-6)]Man(b1-4)GlcNAc(b1-4)[Fuc(a1-6)]GlcNAc
In short: as §1

[17] = target: Man(a1-3)[Man(a1-6)]Man(a1-6)[Man(a1-2)Man(a1-3)]Man(b1-4)GlcNAc(b1-4)GlcNAc
In short: as §1

[18] = target: Neu5Ac(a2-3)Gal(b1-4)GlcNAc(b1-3)Gal(b1-4)GlcNAc
In short: as §1

[19] = target: Neu5Ac(a2-3)Gal(b1-4)[Fuc(a1-3)]GlcNAc
In short: as §1

[20] = target: Neu5Ac(a2-3)GalNAc(b1-4)GlcNAc
In short: as §1

Neu5Ac(a2-6)Gal = target: Neu5Ac(a2-6)Gal
In short: as §1

[21] = target: Neu5Gc(a2-3)Gal(b1-4)[Fuc(a1-3)]GlcNAc
In short: as §1

[22] = target: Neu5Gc(b2-6)Gal(b1-4)GlcNAc
In short: as §1

B1: SRS6 (Toxoplasma gondii), Q9NH12 (protein)
chain: MARTGSMQQRRGGFQTTARMLMAVCVSGVLLLSSGPSSANKLTEGQQNQNSGPGAATQEGPTIEGAVAKCVLKTTAAENGSSRAKNTTGLTLSKENLVVSLQCSGEKNAIVPKDQKKVCSAAPNAKVADCKGADTDKQVTLKSLLGTSGDIQWEKTIVSTDNKGEVMTLKIKESELPLFDKAFFVGCEEDKAQTRTSQATECKVNVSVKARPSTVGENNVVTCAYGKDSNPRPLEVEMSADNDTLTIDCGTDGSLKPTKYTEEFCVTDNSQLESCTTKKFSEILPTFLPSWWVSDSQNGSAKLTIPESGFPEEQQQFRLGCVPKKTTQSPQANPSVKTEKEEGAQNTDASTSNCSVIVTVKASNFSSLASSIAPTAAVAGGAAALTGFLVGSF
glycan array binding signal (z-score) [1]: 1.86
glycan array binding signal (z-score) [2]: 1.71
glycan array binding signal (z-score) [3]: 0.016
glycan array binding signal (z-score) [4]: -0.753
glycan array binding signal (z-score) [5]: -0.105
glycan array binding signal (z-score) (Gal(a1-3)Gal): 0.351
glycan array binding signal (z-score) [6]: 0.006
glycan array binding signal (z-score) [7]: 0.436
glycan array binding signal (z-score) (Gal(a1-3)GalNAc): -0.288
glycan array binding signal (z-score) (Gal(b1-3)Gal(b1-4)GlcNAc): -0.549
glycan array binding signal (z-score) [8]: 1.28
glycan array binding signal (z-score) [9]: -0.558
glycan array binding signal (z-score) [10]: 3.04
glycan array binding signal (z-score) [11]: 2.32
glycan array binding signal (z-score) [12]: -0.096
glycan array binding signal (z-score) [13]: 0.169
glycan array binding signal (z-score) (Gal6S(b1-4)Glc6S): 4.38
glycan array binding signal (z-score) (GalNAc(a1-3)Gal): 0.054
glycan array binding signal (z-score) [14]: 0.375
glycan array binding signal (z-score) [15]: 0.807
glycan array binding signal (z-score) [16]: 13.7
glycan array binding signal (z-score) [17]: 1.44
glycan array binding signal (z-score) [18]: 2.13
glycan array binding signal (z-score) [19]: -0.808
glycan array binding signal (z-score) [20]: -0.177
glycan array binding signal (z-score) (Neu5Ac(a2-6)Gal): 0.288
glycan array binding signal (z-score) [21]: 0.103
glycan array binding signal (z-score) [22]: 0.403

— the supplement of paper PMC8728848
